Screening data as filed in PubChem BioAssay.
PfM18AAP inh = PfM18AAP enzyme inhibition; recombinant PfM18AAP, H-Glu-NHMec fluorogenic cleavage; inhibition, % at 7.35 µM; 290,000 tested, 1.2% active;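 active = inhibition above the campaign mean inhibition over all tested compounds plus 3 SD, cut at about 28% in these data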
ALR H2O2 inh = inhibitors of human sulfhydryl oxidase ALR | P55789 | purified ALR, DTT oxidation, H2O2 HRP-luminol luminescence | inhibition, % (test concentration not listed) | 290,000 tested, 3.8% active;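 active = mean replicate inhibition above about 79%, with every replicate also reaching it, limit read from the data; inconclusive = only one of the two criteria met; inactive = mean below limit and not every replicate reaching it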
Target sequence (P55789 whole entry, looked up): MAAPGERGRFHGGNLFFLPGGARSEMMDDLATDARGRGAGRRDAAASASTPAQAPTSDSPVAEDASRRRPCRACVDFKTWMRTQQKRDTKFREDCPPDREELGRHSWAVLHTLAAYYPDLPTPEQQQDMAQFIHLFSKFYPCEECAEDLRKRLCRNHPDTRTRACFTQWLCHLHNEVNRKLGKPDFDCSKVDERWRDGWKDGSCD
PHOSPHO1 block = PHOSPHO1 (human) inhibition; Q8TCT1; recombinant PHOSPHO1, absorbance phosphatase assay; inhibition, % at 13.3 µM; 290,000 tested, 1.1% active; AID 1565; in the data active = inhibition above about 60%
Target sequence (Q8TCT1 whole entry, looked up): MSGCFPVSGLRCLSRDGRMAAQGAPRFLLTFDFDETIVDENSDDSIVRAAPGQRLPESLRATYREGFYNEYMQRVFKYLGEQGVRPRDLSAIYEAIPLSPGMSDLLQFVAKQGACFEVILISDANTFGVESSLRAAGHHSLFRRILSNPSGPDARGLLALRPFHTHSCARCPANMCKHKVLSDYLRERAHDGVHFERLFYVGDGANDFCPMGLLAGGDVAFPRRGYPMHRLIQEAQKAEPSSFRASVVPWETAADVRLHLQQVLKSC
H9c2 protect = modulators protecting cardiomyocytes from myocardial damage; H9c2 cardiomyocytes, H2O2 injury protection, ATPLite, 2 h; protection from H2O2 cell death, % at 20 µM; 360,000 tested, 0.63% active;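 active = compounds giving at least 50% protection of heart cells from peroxide-induced death in the single-dose screen, raw or plate-pattern-corrected value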
PfG6PD inh = PfG6PD (Plasmodium falciparum) enzyme inhibition. PfGluPho enzyme, NADPH resazurin-diaphorase fluorescence. inhibition, % at 20 µM. 350,000 tested, 0.78% active;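 active = inhibition reaching at least a set limit at 20 µM in the primary screen, cut at about 59% in these data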
Each line names hits and unclear results; the compound was inactive in the other large screens. This is a sample that favours compounds with a hit; in the whole collection about 5.6% have one here.

O=C(O)CS(=O)CC(=O)NCc1cccc(C(F)(F)F)c1 (stereo unspecified)	none
Cc1nc2nc(NC(=O)c3ccco3)nn2c(C)c1Cl	none
O=c1nc2n(c3sc4c(c13)CCCC4)C(CBr)CS2 (stereo unspecified)	ALR H2O2 inh 86.1
COc1ccc(-n2c(=S)[nH]c3cc(C(=O)NCCCN4CCOCC4)ccc3c2=O)cc1OC	none
CC(C)c1cc(Cn2c3ccccc3c(=O)n2C(C)CBr)on1 (stereo unspecified)	none (no result: PfM18AAP inh, ALR H2O2 inh, PHOSPHO1 block, PfG6PD inh)
Cc1cccc(C)c1NC(=O)C(c1ccccc1)N1CCN(c2ccc(C(F)(F)F)cn2)CC1 (stereo unspecified)	none (no result: PfM18AAP inh, ALR H2O2 inh, PHOSPHO1 block, PfG6PD inh)
Cn1c(SCc2ccccc2)nccc1=O	none (no result: PfM18AAP inh, ALR H2O2 inh, PHOSPHO1 block)
COC(=O)c1ccc(CSc2nnc(SCc3ccc(C(=O)OC)o3)s2)o1	ALR H2O2 inh inconclusive
COc1ccc(-n2c(COc3ccccc3)nnc2SCC(N)=O)cc1	PHOSPHO1 block 72 (no result: ALR H2O2 inh)
COc1ccccc1C(=O)COC(=O)Cc1n[nH]c(=O)c2ccccc12	none (no result: PfM18AAP inh, PHOSPHO1 block)
CCN(CC)CC(O)CN1c2ccccc2Sc2ccccc21 (stereo unspecified)	ALR H2O2 inh 98.5
CCn1c(COc2ccc(C(C)C)cc2)nnc1SCC(=O)Nc1nccs1	PHOSPHO1 block 97
O=c1oc2ccccc2c(NC2CCCCC2)c1NS(=O)(=O)c1ccc(F)cc1	none
Cn1c(=O)c2c(-c3ccccc3)n(-c3cccc(O)c3)cc2n(C)c1=O	none (no result: PfM18AAP inh, ALR H2O2 inh, PHOSPHO1 block, PfG6PD inh)
Cc1ccc(CNC(=O)C2CCCN(S(=O)(=O)c3cccc4nonc34)C2)cc1 (stereo unspecified)	none
Cc1ccc(C(=O)OCC(=O)N(CC(C)C)c2c(N)n(Cc3ccccc3)c(=O)[nH]c2=O)s1	none
O=c1oc2ccccc2cc1-c1csc(NN=C2CCCCC2)n1	ALR H2O2 inh 87
Cc1ccc(OCCOC(=O)CCc2nc3ccccc3c(=O)[nH]2)cc1	H9c2 protect 55
CN(CC(=O)Nc1ccc(F)cc1)C(=O)CSc1nccn1C	none (no result: PfM18AAP inh, PHOSPHO1 block)
Cc1ccc(-c2cc(NC(=O)CCl)n(-c3ccccc3)n2)cc1	none
CN1C[C@@H]2[C@@H]3C(=O)N(Cc4ccccc4)C(=O)[C@@H]3[C@](Cc3ccccc3)(C1=O)N2C(=O)c1ccc(C(F)(F)F)cc1	none (no result: PfM18AAP inh, ALR H2O2 inh, PHOSPHO1 block)
CCNC(=O)C1CCCN(Cc2ccc(C)c3ccccc23)CC1 (stereo unspecified)	none (no result: PfM18AAP inh, ALR H2O2 inh, PHOSPHO1 block, PfG6PD inh)
CC1CCCN(C(=O)c2ccc(Br)c(S(=O)(=O)N3CCOCC3)c2)C1 (stereo unspecified)	none (no result: PfM18AAP inh, PHOSPHO1 block)
Cc1[nH]n(-c2cccc(Cl)c2)c(=O)c1-c1ccccc1	ALR H2O2 inh 84
Cc1cc(C)c(C(=O)C(C)OC(=O)Cc2n[nH]c(=O)c3ccccc23)cc1C (stereo unspecified)	none
Cc1c(C(=O)O)cccc1-c1ccc(/C=N/Nc2ccc(Br)cc2)o1	ALR H2O2 inh 100
NC(=O)C1(N2CCCCC2)CCN(C(=S)Nc2ccccc2)CC1	none
COc1ccc(C(=O)NNC(=O)c2ccc3ccccc3n2)cc1	H9c2 protect 52 (no result: PfM18AAP inh, PHOSPHO1 block)
Cc1cc(S(=O)(=O)Nc2cc(C)c(O)c(C)c2)c(C)s1	ALR H2O2 inh 77
COc1ccc(C(=O)N2CCCC(Nc3ccc(C)c(C)c3)C2)cc1 (stereo unspecified)	ALR H2O2 inh 98
N/C(=N\NS(=O)(=O)c1ccccc1)c1ccccn1	H9c2 protect 51.2 (no result: PfM18AAP inh, PHOSPHO1 block)
Cc1ccc(S(=O)(=O)N/N=C/c2cc(Br)c(C)o2)cc1	PHOSPHO1 block 91
Cc1ccnc(NC(=O)Cc2ccc([N+](=O)[O-])cc2)c1	none
Oc1ccc2ccc3[nH]cnc3c2c1	ALR H2O2 inh 100
Cc1nc(C(=O)N2CCCC(Nc3ccc(C)c(C)c3)C2)cs1 (stereo unspecified)	ALR H2O2 inh 99
CCSc1ccc2nnc(-c3cccc(F)c3)n2n1	PHOSPHO1 block 94
COc1ccc([N+](=O)[O-])cc1NC(=O)CSc1ccc2ccccc2c1	ALR H2O2 inh 99
C/C(=N/NC(=O)CN(c1ccccc1)S(=O)(=O)c1ccccc1)c1ccccc1O	none (no result: ALR H2O2 inh)
CCCCc1c(O)nc(SCC(=O)c2ccccc2)n(-c2ccccc2C)c1=O	ALR H2O2 inh 97
COCCOCCn1c(CCCO)nc2ccccc21	none
COc1ccccc1NC(=S)NNC(=O)c1cc(C)n(C)n1	ALR H2O2 inh 77, PHOSPHO1 block 70
CCN(CC(=O)Nc1cc(Cl)ccc1C)C(=O)CCc1nc2ccccc2c(=O)[nH]1	H9c2 protect 69 (no result: PfM18AAP inh, PHOSPHO1 block)
O=c1[nH]cnc2ncc(-c3ccc(O)cc3)nc12	ALR H2O2 inh 100 (no result: PfM18AAP inh, PHOSPHO1 block)
CCn1c(-c2csc(-c3ccc(Cl)cc3)n2)n[nH]c1=S	PHOSPHO1 block 83
CC(CCc1ccccc1)NC(=O)C1CCC1 (stereo unspecified)	none (no result: PfM18AAP inh, PHOSPHO1 block)
Nc1ccc(N2CCN(CCCCN3C(=O)C4CCCN4C3=O)CC2)cc1 (stereo unspecified)	ALR H2O2 inh 99
Cc1ccc(S(=O)(=O)Nc2cc(Cl)c(O)cc2C)cc1	none (no result: ALR H2O2 inh)
